Data published in PMC7862700, “An all-to-all approach to the identification of sequence-specific readers for epigenetic DNA modifications on cytosine”.

Assays:
Test in all cases: DAPPL (digital affinity profiling via proximity ligation, sequencing); 10 mM Tris-HCl pH 7.5, 50 mM NaCl, 1 mM DTT, 4% glycerol, room temperature, 30 min; GST-TFs on glutathione beads, 16-mer random dsDNA library, 0.1% formaldehyde crosslink after washing; high values mean tight binding
FLI1 = target: T1, FLI1 (Homo sapiens, UniProt Q01543 1-452); conditions: protein: recombinant; tags: N-terminal GST; dsDNA, one strand shown
T1 sequence: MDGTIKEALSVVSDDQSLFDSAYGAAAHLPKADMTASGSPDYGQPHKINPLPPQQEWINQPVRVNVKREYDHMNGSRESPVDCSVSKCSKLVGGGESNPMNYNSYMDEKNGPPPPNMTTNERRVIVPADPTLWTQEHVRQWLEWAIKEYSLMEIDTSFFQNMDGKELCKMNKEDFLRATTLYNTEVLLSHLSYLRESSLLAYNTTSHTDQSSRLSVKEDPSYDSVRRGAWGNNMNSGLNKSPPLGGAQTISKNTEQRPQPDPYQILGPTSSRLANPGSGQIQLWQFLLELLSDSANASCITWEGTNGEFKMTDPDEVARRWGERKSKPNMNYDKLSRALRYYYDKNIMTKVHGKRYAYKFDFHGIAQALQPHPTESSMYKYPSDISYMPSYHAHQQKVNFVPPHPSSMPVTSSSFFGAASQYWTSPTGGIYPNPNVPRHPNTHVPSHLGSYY
Method in brief: (§1)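 Yeast served to express human transcription factors as GST fusions, which were then captured on glutathione beads and labelled with DNA barcodes. Pooled with a tag-only sample, they were incubated with 200 nmole of a 16-mer random double-stranded DNA library for 30 min at room temperature in Tris/NaCl/DTT/glycerol buffer, washed, crosslinked with 0.1% formaldehyde, ligated by proximity, amplified by PCR and sequenced. Dividing each hexamer's read frequency for a factor by its frequency for the tag-only sample gives the binding signal.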

ELK1 = target: T2, ELK1 (Homo sapiens, UniProt P19419 1-428); conditions: protein: recombinant; tags: N-terminal GST; dsDNA, one strand shown
T2 sequence: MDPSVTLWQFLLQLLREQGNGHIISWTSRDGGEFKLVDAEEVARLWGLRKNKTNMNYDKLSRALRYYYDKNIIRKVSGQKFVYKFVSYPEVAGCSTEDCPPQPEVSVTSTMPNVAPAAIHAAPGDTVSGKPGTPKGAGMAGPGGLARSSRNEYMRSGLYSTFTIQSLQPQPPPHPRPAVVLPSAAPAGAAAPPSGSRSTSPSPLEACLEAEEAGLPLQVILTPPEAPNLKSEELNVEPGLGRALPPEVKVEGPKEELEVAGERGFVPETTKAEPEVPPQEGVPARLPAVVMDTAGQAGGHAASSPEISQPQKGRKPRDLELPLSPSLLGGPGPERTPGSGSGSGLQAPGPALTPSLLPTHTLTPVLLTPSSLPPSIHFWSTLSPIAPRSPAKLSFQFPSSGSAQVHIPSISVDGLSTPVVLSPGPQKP
Method in brief: as §1

GABPA = target: T3, GABPA (Homo sapiens, UniProt Q06546 1-454); conditions: protein: recombinant; tags: N-terminal GST; dsDNA, one strand shown
T3 sequence: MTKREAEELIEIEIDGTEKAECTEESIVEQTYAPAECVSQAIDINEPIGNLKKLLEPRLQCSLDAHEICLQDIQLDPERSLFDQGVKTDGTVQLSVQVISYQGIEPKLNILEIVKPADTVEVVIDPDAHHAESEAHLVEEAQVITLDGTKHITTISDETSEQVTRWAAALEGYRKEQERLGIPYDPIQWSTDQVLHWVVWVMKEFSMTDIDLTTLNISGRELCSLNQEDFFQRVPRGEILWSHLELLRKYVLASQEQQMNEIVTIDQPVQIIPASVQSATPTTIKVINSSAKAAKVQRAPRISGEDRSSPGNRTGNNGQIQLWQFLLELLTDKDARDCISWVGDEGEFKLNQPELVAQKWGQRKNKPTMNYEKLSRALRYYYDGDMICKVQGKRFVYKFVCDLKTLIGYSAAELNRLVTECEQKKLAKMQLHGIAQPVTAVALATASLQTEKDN
Method in brief: as §1

ERG = target: T4, ERG (Homo sapiens, UniProt P11308 1-479); conditions: protein: recombinant; tags: N-terminal GST; dsDNA, one strand shown
T4 sequence: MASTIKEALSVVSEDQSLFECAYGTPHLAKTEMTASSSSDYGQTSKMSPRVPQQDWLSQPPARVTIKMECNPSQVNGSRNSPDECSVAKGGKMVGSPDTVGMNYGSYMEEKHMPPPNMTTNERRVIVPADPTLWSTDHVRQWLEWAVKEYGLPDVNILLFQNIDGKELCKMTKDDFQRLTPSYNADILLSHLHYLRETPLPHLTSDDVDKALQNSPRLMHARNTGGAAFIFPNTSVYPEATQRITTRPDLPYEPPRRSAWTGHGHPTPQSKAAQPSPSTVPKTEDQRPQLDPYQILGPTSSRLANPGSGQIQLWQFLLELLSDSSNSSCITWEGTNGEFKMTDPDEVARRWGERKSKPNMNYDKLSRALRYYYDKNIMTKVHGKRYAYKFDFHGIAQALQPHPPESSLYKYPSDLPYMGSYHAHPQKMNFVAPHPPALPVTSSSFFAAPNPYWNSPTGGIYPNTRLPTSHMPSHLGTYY
Method in brief: as §1

ELF1 = ELF1 (Homo sapiens, UniProt P32519 1-619); conditions: protein: recombinant; tags: N-terminal GST; dsDNA, one strand shown
Method in brief: as §1

EHF = target: T5, EHF (Homo sapiens, UniProt Q9NZC4 1-300); conditions: protein: recombinant; tags: N-terminal GST; dsDNA, one strand shown
T5 sequence: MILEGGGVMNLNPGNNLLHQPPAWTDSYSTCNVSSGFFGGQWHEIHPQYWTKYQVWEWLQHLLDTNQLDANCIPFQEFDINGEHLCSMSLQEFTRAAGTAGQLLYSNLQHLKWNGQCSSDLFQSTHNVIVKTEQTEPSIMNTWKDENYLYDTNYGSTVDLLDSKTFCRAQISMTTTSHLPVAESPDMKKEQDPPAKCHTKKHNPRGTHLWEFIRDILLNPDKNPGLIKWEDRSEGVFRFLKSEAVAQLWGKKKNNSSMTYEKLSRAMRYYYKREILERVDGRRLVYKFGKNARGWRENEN
Method in brief: as §1

SPI1 = SPI1 (Homo sapiens, UniProt P17947 1-270); conditions: protein: recombinant; tags: N-terminal GST; dsDNA, one strand shown
Method in brief: as §1

SPIB = SPIB (Homo sapiens, UniProt Q01892 1-262); conditions: protein: recombinant; tags: N-terminal GST; dsDNA, one strand shown
Method in brief: as §1

ELK3 = target: T6, ELK3 (Homo sapiens, UniProt P41970 1-407); conditions: protein: recombinant; tags: N-terminal GST; dsDNA, one strand shown
T6 sequence: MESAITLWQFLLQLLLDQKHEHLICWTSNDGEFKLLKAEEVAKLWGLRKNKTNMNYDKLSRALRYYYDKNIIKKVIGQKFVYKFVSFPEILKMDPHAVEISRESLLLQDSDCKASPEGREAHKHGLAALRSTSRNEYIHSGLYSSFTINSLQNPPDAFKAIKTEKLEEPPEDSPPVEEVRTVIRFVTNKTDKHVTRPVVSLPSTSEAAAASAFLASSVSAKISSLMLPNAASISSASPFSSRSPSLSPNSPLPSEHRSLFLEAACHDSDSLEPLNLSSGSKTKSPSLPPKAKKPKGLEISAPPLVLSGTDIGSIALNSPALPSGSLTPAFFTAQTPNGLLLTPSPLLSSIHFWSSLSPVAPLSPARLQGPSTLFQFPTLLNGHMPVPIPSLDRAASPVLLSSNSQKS
Method in brief: as §1

FEV = target: T7, FEV (Homo sapiens, UniProt Q99581 1-238); conditions: protein: recombinant; tags: N-terminal GST; dsDNA, one strand shown
T7 sequence: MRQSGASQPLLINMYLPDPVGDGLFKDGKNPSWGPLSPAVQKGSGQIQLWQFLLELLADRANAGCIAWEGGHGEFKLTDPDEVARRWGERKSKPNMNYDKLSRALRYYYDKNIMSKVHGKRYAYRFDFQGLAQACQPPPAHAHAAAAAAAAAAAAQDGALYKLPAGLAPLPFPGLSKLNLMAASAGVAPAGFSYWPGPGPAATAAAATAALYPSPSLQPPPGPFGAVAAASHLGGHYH
Method in brief: as §1

ETV5 = ETV5 (Homo sapiens, UniProt P41161 1-510); conditions: protein: recombinant; tags: N-terminal GST; dsDNA, one strand shown
Method in brief: as §1

HSF1 = HSF1 (Homo sapiens, UniProt Q00613 1-529); conditions: protein: recombinant; tags: N-terminal GST; chain copies: 3; dsDNA, one strand shown
Method in brief: as §1

SPIC = target: T8, SPIC (Homo sapiens, UniProt Q8N5J4 1-248); conditions: protein: recombinant; tags: N-terminal GST; dsDNA, one strand shown
T8 sequence: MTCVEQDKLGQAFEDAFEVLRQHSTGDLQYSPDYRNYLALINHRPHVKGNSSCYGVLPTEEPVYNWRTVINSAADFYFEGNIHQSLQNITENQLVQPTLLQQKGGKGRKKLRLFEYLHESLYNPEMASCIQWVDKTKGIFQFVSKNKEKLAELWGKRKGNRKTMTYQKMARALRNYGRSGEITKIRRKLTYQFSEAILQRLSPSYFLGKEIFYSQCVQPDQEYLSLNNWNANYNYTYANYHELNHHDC
Method in brief: as §1

ELF4 = ELF4 (Homo sapiens, UniProt Q99607 1-663); conditions: protein: recombinant; tags: N-terminal GST; dsDNA, one strand shown
Method in brief: as §1

ELK4 = target: T9, ELK4 (Homo sapiens, UniProt P28324-2 1-405); conditions: protein: recombinant; tags: N-terminal GST; dsDNA, one strand shown
T9 sequence: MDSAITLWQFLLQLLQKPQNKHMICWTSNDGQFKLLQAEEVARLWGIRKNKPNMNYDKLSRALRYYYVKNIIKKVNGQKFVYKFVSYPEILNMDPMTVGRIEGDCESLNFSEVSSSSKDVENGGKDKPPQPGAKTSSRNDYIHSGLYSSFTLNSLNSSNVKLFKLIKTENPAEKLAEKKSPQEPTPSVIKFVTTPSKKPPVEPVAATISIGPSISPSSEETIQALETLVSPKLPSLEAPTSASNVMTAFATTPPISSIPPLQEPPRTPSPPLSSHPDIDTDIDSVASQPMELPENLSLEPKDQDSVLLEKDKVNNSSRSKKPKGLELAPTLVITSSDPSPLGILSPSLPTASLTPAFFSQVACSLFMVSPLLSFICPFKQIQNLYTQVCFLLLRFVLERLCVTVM
Method in brief: as §1

ETV2 = target: T10, ETV2 (Homo sapiens, UniProt O00321 1-342); conditions: protein: recombinant; tags: N-terminal GST; dsDNA, one strand shown
T10 sequence: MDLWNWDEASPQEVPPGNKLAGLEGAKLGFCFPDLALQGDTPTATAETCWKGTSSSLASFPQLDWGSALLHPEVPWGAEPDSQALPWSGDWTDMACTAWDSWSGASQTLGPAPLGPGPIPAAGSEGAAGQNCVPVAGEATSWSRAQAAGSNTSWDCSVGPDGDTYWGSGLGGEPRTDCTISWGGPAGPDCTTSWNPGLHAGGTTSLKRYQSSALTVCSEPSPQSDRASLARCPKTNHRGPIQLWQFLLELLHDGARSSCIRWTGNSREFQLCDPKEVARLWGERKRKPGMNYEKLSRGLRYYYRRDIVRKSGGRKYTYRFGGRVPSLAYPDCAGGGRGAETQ
Method in brief: as §1

ELF3 = target: T11, ELF3 (Homo sapiens, UniProt P78545 1-371); conditions: protein: recombinant; tags: N-terminal GST; dsDNA, one strand shown
T11 sequence: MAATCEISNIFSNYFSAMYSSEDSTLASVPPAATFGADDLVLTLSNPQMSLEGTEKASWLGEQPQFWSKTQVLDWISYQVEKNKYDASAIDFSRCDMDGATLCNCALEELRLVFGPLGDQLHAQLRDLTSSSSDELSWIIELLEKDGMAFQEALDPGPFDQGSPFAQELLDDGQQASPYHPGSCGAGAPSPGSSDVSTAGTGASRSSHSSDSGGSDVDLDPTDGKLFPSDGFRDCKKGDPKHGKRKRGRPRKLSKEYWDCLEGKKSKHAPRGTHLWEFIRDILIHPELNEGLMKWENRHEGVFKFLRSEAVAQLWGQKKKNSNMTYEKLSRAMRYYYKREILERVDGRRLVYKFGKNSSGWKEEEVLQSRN
Method in brief: as §1

CRX = CRX (Homo sapiens, UniProt O43186 1-299); conditions: protein: recombinant; tags: N-terminal GST; dsDNA, one strand shown
Method in brief: as §1

ETV1 = ETV1 (Homo sapiens, UniProt P50549 1-477); conditions: protein: recombinant; tags: N-terminal GST; dsDNA, one strand shown
Method in brief: as §1

Chain of SPIB (Q01892 whole entry): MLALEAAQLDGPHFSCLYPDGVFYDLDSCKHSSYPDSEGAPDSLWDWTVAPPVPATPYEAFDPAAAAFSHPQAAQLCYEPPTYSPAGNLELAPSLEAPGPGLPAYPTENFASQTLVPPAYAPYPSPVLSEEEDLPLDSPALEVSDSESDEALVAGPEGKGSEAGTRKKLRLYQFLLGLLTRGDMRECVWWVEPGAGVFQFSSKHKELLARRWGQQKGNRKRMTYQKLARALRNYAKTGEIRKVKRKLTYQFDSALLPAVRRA
Chain of HSF1 (Q00613 whole entry): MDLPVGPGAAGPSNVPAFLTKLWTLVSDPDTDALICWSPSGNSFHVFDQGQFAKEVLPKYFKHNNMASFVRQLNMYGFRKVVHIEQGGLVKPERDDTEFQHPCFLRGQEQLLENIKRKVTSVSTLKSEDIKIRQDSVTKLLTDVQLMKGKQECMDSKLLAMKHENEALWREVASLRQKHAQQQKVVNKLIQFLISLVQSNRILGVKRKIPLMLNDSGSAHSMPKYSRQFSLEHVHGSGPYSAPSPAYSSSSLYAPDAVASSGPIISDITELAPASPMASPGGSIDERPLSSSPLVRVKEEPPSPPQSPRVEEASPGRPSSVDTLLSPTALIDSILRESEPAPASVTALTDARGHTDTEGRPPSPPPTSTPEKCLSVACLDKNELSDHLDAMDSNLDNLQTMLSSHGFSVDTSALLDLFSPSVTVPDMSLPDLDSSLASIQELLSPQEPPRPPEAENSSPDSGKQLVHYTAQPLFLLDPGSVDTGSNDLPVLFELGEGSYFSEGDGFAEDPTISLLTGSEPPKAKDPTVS
Chain of ETV5 (P41161 whole entry): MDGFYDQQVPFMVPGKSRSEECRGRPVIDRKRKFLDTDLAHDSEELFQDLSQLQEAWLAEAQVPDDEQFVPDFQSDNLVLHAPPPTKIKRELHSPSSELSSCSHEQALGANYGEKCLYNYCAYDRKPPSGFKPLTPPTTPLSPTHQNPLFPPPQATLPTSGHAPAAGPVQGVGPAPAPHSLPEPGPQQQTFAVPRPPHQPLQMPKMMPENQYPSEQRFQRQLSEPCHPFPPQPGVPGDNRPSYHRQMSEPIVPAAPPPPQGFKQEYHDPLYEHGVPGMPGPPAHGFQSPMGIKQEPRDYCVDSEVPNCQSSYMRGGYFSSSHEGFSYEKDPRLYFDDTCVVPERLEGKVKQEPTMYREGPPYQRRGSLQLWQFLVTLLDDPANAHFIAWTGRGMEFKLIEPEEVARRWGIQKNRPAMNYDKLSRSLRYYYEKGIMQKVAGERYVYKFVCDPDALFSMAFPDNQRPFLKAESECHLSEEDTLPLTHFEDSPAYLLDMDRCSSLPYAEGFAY
Chain of ELF1 (P32519 whole entry): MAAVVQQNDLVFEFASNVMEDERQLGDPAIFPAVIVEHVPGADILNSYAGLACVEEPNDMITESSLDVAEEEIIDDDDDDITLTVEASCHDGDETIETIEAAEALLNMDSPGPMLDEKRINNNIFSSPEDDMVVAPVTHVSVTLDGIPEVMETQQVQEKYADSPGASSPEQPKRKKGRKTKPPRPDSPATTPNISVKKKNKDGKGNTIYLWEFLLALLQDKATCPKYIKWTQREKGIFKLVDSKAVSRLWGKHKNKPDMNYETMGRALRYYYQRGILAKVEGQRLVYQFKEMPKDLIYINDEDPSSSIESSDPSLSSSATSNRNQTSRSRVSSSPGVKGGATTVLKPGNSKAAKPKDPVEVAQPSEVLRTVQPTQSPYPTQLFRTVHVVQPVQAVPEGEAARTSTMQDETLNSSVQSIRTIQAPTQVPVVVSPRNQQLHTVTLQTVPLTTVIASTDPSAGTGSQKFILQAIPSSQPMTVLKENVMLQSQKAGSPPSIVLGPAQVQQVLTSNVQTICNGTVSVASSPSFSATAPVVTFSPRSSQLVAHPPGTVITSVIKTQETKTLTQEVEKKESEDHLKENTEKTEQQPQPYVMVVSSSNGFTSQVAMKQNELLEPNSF
Chain of ELF4 (Q99607 whole entry): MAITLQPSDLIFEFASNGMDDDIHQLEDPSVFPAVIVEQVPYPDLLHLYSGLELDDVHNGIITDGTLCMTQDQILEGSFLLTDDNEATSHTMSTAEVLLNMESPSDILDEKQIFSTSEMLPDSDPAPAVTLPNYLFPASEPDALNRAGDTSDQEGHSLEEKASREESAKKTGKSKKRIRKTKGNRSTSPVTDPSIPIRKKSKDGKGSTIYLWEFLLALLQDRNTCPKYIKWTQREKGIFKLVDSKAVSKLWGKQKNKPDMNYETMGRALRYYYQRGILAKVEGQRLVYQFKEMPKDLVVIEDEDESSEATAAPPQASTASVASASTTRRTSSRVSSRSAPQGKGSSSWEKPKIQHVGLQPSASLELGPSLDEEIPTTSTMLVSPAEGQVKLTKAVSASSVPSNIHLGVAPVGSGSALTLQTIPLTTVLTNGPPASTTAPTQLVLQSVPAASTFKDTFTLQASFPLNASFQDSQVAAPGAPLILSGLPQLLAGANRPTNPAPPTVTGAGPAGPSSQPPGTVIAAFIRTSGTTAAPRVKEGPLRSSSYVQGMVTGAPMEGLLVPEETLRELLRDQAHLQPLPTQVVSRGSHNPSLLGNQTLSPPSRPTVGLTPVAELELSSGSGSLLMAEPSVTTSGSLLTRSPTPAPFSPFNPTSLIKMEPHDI
Chain of ETV1 (P50549 whole entry): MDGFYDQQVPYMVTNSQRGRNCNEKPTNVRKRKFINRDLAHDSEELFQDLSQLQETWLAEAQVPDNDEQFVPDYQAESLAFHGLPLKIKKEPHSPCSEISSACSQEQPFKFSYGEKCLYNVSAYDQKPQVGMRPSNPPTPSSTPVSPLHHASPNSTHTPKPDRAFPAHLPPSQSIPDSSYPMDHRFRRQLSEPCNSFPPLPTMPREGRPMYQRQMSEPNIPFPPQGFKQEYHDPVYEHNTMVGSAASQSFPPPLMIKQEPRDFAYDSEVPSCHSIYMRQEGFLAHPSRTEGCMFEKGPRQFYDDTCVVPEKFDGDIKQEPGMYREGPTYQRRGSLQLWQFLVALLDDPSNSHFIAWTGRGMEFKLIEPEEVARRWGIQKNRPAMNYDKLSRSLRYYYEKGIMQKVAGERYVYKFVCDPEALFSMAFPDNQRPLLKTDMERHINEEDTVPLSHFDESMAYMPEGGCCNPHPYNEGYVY
Chain of CRX (O43186 whole entry): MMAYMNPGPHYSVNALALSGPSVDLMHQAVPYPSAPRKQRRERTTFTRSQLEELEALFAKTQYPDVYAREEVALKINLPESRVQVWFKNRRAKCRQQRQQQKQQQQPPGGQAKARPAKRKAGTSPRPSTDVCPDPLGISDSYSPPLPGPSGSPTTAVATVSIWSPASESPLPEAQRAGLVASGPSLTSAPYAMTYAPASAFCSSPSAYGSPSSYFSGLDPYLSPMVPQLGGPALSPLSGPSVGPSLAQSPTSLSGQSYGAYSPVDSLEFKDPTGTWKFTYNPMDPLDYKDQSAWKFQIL

## GATTAT
FLI1
  binding signal: 1.04 fold enrichment (6-mer frequency, TF over GST control)
ELK1
  binding signal: 1.1 fold enrichment (6-mer frequency, TF over GST control)
GABPA
  binding signal: 1.1 fold enrichment (6-mer frequency, TF over GST control)
ERG
  binding signal: 1.06 fold enrichment (6-mer frequency, TF over GST control)
ELF1
  binding signal: 1.02 fold enrichment (6-mer frequency, TF over GST control)
EHF
  binding signal: 1.09 fold enrichment (6-mer frequency, TF over GST control)
SPI1
  binding signal: 1.03 fold enrichment (6-mer frequency, TF over GST control)
SPIB
  binding signal: 1.11 fold enrichment (6-mer frequency, TF over GST control)
ELK3
  binding signal: 1.07 fold enrichment (6-mer frequency, TF over GST control)
FEV
  binding signal: 1.01 fold enrichment (6-mer frequency, TF over GST control)
ETV5
  binding signal: 1.03 fold enrichment (6-mer frequency, TF over GST control)
HSF1
  binding signal: 2.66 fold enrichment (6-mer frequency, TF over GST control)
SPIC
  binding signal: 1.09 fold enrichment (6-mer frequency, TF over GST control)
ELF4
  binding signal: 1.14 fold enrichment (6-mer frequency, TF over GST control)
ELK4
  binding signal: 1.06 fold enrichment (6-mer frequency, TF over GST control)
ETV2
  binding signal: 1.07 fold enrichment (6-mer frequency, TF over GST control)
ELF3
  binding signal: 1.16 fold enrichment (6-mer frequency, TF over GST control)
CRX
  binding signal: 4.27 fold enrichment (6-mer frequency, TF over GST control)
ETV1
  binding signal: 1.06 fold enrichment (6-mer frequency, TF over GST control)
